Experimental data published in ChEMBL document CHEMBL4513216, “Probing the Open Global Health Chemical Diversity Library for Multistage-Active Starting Points for Next-Generation Antimalarials” (ACS Infect Dis, 2020).
Out of some 68,000 compounds screened, about 2,700 (4%) showed an effect of 50% or more. The entries come from a sample that favours strong results as a whole.

What follows are compounds tested on Plasmodium berghei (assay: Screen against P. berghei liver stage (PbLuc), transformed with Luciferase, at 2uM). Details: tested at 2 uM.
Assay type: functional, HepG2
`Cc1cc(CN(C)C(=O)NCc2ccccn2)no1` was tested, and the INHIBITION was 26.62%. With `O=C(Nc1cccnc1)[C@H]1CN(C2CCCC2)C[C@H]2OCC[C@@H]12` the INHIBITION was -42.87%. `CCc1ncncc1C(=O)N1CCCN(Cc2ccccc2C)CC1` was tested, and the INHIBITION was -23.42%. `N#Cc1cccc(N2CC3(CCN(C(=O)c4cccnc4)C3)CC2=O)c1` (centres undefined) showed an INHIBITION of 11.72%. In the case of `COCCCN1C(=O)CC(N2CCN(c3ccc(F)cc3)CC2)C1=O` (centres undefined), the INHIBITION is reported as 1.37%. With `CCCn1cc(CNCC(c2ccc(C)s2)N2CCOCC2)cn1` (centres undefined) the INHIBITION was 10.46%. Compound `CN1CCN(C(=O)N2CCCC2)Cc2cccnc21` has an INHIBITION of 52.3%. `CNC(=O)N1C[C@@H]2C[C@H](C(=O)Nc3ccccc3)[C@H](C1)O2` gave an INHIBITION of 6.57%. `CCc1nc(C2CCCN2C(=O)CCc2nc(C(C)(C)C)no2)no1` (centres undefined) gave an INHIBITION of 44.43%. With `N#Cc1cccc(NC(=O)N(CC(F)F)C2CC2)c1` the INHIBITION was -73.45%. In the case of `N#Cc1cccc(N2CC3(CCN(C(=O)c4ccnnc4)C3)CC2=O)c1` (centres undefined), the INHIBITION is reported as 25.24%. Work on `COC[C@H](C)Nc1cc(C)c2ccc(SC)cc2n1` yielded an INHIBITION of 45.56%. `Cc1ncc(CNC(=O)CCc2cccc(F)c2)c(C2CCCN2C)n1` (centres undefined) showed an INHIBITION of 7.21%. `CCN(CC)CCNC(=O)CCc1c(C)nn(-c2ccc(Cl)cc2)c1C` gave an INHIBITION of 36.85%. `CC(C)Cn1cc(C(=O)NC2CCS(=O)(=O)C2)c2ccccc2c1=O` (centres undefined) showed an INHIBITION of -70.1%. With `Cc1ccc([C@]2(O)CC[C@H]3CN(Cc4ccncc4)C[C@H]32)nc1` the INHIBITION was 51.35%. Compound `CCN(CC)CCNC(=O)C(C)OCC(F)(F)F` (centres undefined) has an INHIBITION of -55.73%. Compound `COc1ccc(-c2cc3nn(CC(N)=O)c(=O)n3c(C)n2)cc1` has an INHIBITION of 52.74%. Compound `CCOc1cccc2c1OCC(=O)N(c1ccc3c(c1)OCO3)C2` has an INHIBITION of 25.73%. `O=C(O)c1ccccc1C1CCN(C2CCN(c3ccccc3)CC2)C1` (centres undefined) showed an INHIBITION of 38.67%. In the case of `CCS(=O)(=O)CCN1CCCC1c1noc(C2CC2)n1` (centres undefined), the INHIBITION is reported as 51.21%. `CCn1ncc(S(=O)(=O)NC(C)c2cc(OC)ccc2OC)c1C` (centres undefined) gave an INHIBITION of 0.08%. For `CC(C)(C)c1n[nH]c(C2CN(C(=O)CCC3CC3)CCO2)n1` (centres undefined), the INHIBITION was 60.31%. `Cc1ccc(S(=O)(=O)NCCOc2ccc3nnc(C)n3n2)s1` showed an INHIBITION of 17.47%. With `COc1ccnc(N2CCC(OCCN3CCCCC3)C2)n1` (centres undefined) the INHIBITION was -53.64%. `Cc1cc(CN(C)C(=O)CN2CCCCCC2=O)no1` gave an INHIBITION of 33.35%. `COCCN(C)C(=O)c1ccc2onc(-c3coc(C)n3)c2c1` gave an INHIBITION of 32.04%. Compound `CNC1CCN(C2CCN(c3ccc(-c4ccco4)cc3)CC2)CC1` has an INHIBITION of 7.67%. `CCS(=O)(=O)Nc1cnn(Cc2cccc(Cl)c2)c1` showed an INHIBITION of 20.19%. In the case of `COc1ccc(C)cc1CN1CCn2cccc2C1C` (centres undefined), the INHIBITION is reported as 23.27%. Compound `COCCN1CCOCC12CCN(C(=O)c1cccnc1)CC2` has an INHIBITION of 0.91%. `CSCCC(=O)NCc1cc2n(n1)CCCN(C1CCCCC1)C2` showed an INHIBITION of -12.95%. `CC(CO)NC(=O)Nc1ccc(COC2CCCC2)cc1` (centres undefined) showed an INHIBITION of 31.97%. Compound `CC(C)CN1CCN(C(=O)Nc2cc(C(F)(F)F)c[nH]c2=O)CC1` has an INHIBITION of 54.85%. `Cc1c(Cl)cccc1N1CC(c2nnc(N)s2)CC1=O` (centres undefined) showed an INHIBITION of 8.41%. `c1cnc(NCc2cncc3c2CCN(CC2CC2)C3)nc1` gave an INHIBITION of 30.99%. In the case of `CCN1CCc2cc(-c3cncn3CC(=O)NC(C)(C)C)ccc21`, the INHIBITION is reported as 25.72%. Work on `CC(NC(=O)N1CCc2ccccc2C1)c1nncn1C` (centres undefined) yielded an INHIBITION of -56.96%. `O=C([C@H]1C[C@H]2OCC[C@H]2N(CC2CC2)C1)N1CCCCO1` was tested, and the INHIBITION was -11.4%. `CCn1cc(-c2cc(-c3ccn(C)c3)nc(N)c2C#N)cc1C#N` gave an INHIBITION of 17.19%. Compound `CC(NC(=O)N1CCCCCC1)c1ccc(S(N)(=O)=O)cc1` (centres undefined) has an INHIBITION of -36.8%. With `CC1(C)CN(C(=O)Nc2cc(C(F)(F)F)c[nH]c2=O)CCO1` the INHIBITION was 33.92%. `CC1c2ncc(COc3cccnc3)n2CCN1C(=O)C1=CCCC1` (centres undefined) gave an INHIBITION of -7.05%. With `O=C([C@@H]1COC[C@H]2CN(c3ccncn3)C[C@H]21)N1CCCCO1` the INHIBITION was 40.64%. Work on `Cc1nc(C2CCCN2CCCS(=O)(=O)N(C)C)no1` (centres undefined) yielded an INHIBITION of 9.36%. `Cn1cc(C[C@H]2[C@H](O)CCN2Cc2ccncc2)cn1` gave an INHIBITION of 20.41%. With `Cc1cc(F)ccc1N1CCC(N2C[C@@H](C)[C@@](C)(O)C2)CC1` the INHIBITION was 67.28%. `Cc1nn(C)c2c(NCc3ccccn3)nc(C(C)C)nc12` was tested, and the INHIBITION was 72.41%. Work on `CC(C)(C)N1CCN(C(=O)Nc2cc(C(F)(F)F)c[nH]c2=O)CC1` yielded an INHIBITION of -32.3%. With `CN(Cc1cccnc1)C1CC2(CCN(Cc3ccccn3)CC2)C1` the INHIBITION was 27.9%. In the case of `CN(C)c1cc(CNC(=O)c2ccccc2S(C)(=O)=O)ccn1`, the INHIBITION is reported as -33.95%. `COc1ccc(CN2CCC(c3cc(O)nc(C)n3)C2)c(OC)c1` (centres undefined) was tested, and the INHIBITION was 52.01%. Compound `CC(C)COCc1cncc2c1CCN(Cc1cnn(C)c1)C2` has an INHIBITION of -40.42%. `O=C1CCCCCN1Cc1ncnn1Cc1c(F)cccc1Cl` was tested, and the INHIBITION was 29.98%. `O=C1CC2(CCN(Cc3ccncc3)C2)CN1c1cccc(F)c1` (centres undefined) was tested, and the INHIBITION was 54.62%. For `CCCn1nc2c(cc1=O)CN(Cc1nnc(C3CC3)o1)CC2`, the INHIBITION was -7.73%. With `O=C1CN(Cc2ccc3ccccc3n2)CCN1C1CCCC1` the INHIBITION was -34.37%. With `O=C(N1CCCC1)N1CCOCC2(CCN(Cc3cccs3)C2)C1` (centres undefined) the INHIBITION was 25.31%. In the case of `CCS(=O)(=O)NCc1cc(Br)c(OC)c(OC)c1`, the INHIBITION is reported as 68.69%. Compound `CCC(C)NC(=O)NCc1cc2n(n1)CCCN(C1CCCCC1)C2` (centres undefined) has an INHIBITION of -15.12%. Compound `O=C(NCCOc1ccc(Cl)cn1)Nc1cccnc1` has an INHIBITION of -1.56%. `Cc1[nH]c2ccccc2c1-c1ccnc(N[C@H](CO)CC(C)C)n1` showed an INHIBITION of -48.87%. With `CCc1nc(C2CCCN(C(=O)c3ccc(OC)cc3)C2)no1` (centres undefined) the INHIBITION was 48.43%. `CCCOCC(=O)N1CCc2c(cccc2S(=O)(=O)N2CCOCC2)C1` was tested, and the INHIBITION was 53.05%. `COc1cc2c(cc1OC)CN(C(=O)NC(C)c1nncn1C)CC2` (centres undefined) gave an INHIBITION of -23.92%. In the case of `O=C(CCOc1ccccc1)N1CCCC(c2ncc[nH]2)C1` (centres undefined), the INHIBITION is reported as 2.06%. `CN(C)CCCn1ccnc1C1CCCN(c2ncc(Cl)cc2F)C1` (centres undefined) gave an INHIBITION of -18.59%. Compound `Cc1cc(CN(C)CCN(C)c2ccccc2)no1` has an INHIBITION of 7.62%. `Cc1ccc(CCNC(=O)Cn2nc(C)n(Cc3ccccc3)c2=O)o1` was tested, and the INHIBITION was -9.48%.
